Test [1] is described as follows: inhibitors of TNFa-induced NFkB p65 translocation, primary screen, imaging, HUVEC, MLSMR starter and 10KST1 sets (AID 438;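 active means inhibition above 20% together with a positive visual image hit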;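 further: compound added about 3h40 before a 20 min TNFalpha stimulation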;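 on inhibition: signal is the nuclear over cytoplasmic p65 intensity ratio per well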). The conditions noted are these: HUVEC TNFa-induced p65 nuclear translocation; cell count: measured here: nuclei count (cytotoxicity indicator), at 2.08 µM unless noted; inhibition: at 2 µM, stronger effect = higher value unless noted.
Test [2] can be described thus: inhibitors of mutant huntingtin aggregation, primary screen, imaging, exon1htt(103Q)mCFP cells, high-content imaging (AID 483;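 active means visual image review flags a hit and inhibition of aggregation exceeds 20%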;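 further: compound exposure lasted 3 days before fixation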;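 on nuclei count: percent of the per-plate median nuclei count of sample wells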). Particulars: exon1htt(103Q)mCFP cell line, aggregate imaging, at 2 µM; inhibition of aggregation: stronger effect = higher value; nuclei count: measured here: cell count, toxicity.
Test [3] is described as follows: inhibitors of E-selectin induction by TNFa, primary screen, imaging, HUVEC, immunofluorescence, MLSMR starter and 10KST1 sets (AID 487;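 active means visually confirmed hit in the image check and inhibition above 20%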;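 on inhibition: signal is fraction of cell area covered by stained E-selectin grains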;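 on nuclei count: 100% = median nuclei count of all wells on the same plate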). The conditions noted are these: HUVEC TNFalpha-induced E-selectin immunofluorescence imaging, at 2 µM; inhibition: stronger effect = higher value; nuclei count: measured here: cell number, toxicity.
Test [4] can be described thus: DUSP6 inhibitors restoring Erk phosphorylation by chemical complementation, primary imaging in DUSP6-transfected HeLa (AID 609;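 active means compounds giving at least 50% inhibition in the cell-based MKP-3 phosphatase rescue imaging test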;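 on inhibition: phospho-Erk level distribution per well compared with pooled transfected vehicle control wells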). Particulars: HeLa MKP-3 transfected, phospho-Erk imaging KS statistic, at 10 µM.
For test [5], the target named is Dual specificity protein phosphatase 6 (Homo sapiens) (UniProt Q16828). The test is described as above. The conditions noted are these: HeLa MKP-3 transfected, phospho-Erk imaging KS statistic, at 10 µM, stronger effect = higher value.
The target of test [6] is Voltage-gated potassium channel subunit beta-2 (Rattus norvegicus) (UniProt P62483). As to the kind of experiment: KvBeta enzyme negative modulators, primary screen, biochemical, NADPH fluorescence (AID 622;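 active means fluorescence slope higher than the sample average by over 3 SD, cut at about -0.22 in these data, passing the limit was not always enough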;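 further: slope of raw intensity against log time taken from 70 to 1610 s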). The conditions noted are these: recombinant KvBeta, 4-cyanobenzaldehyde reduction, at 10 µM, stronger effect = higher value.
Test [7] has the same target. The test is described as follows: KvBeta positive modulators, primary screen, biochemical, NADPH fluorescence (AID 623;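 active means NADPH fluorescence slope more negative than the mean of all samples by about 3 SD, 99.7% confidence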;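 further: fluorescence intensity change per second fitted from 20 to 320 s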). Particulars: Recombinant KvBeta, NADPH fluorescence decrease slope, 10 min; at 10 µM; stronger effect = lower value.
Test [8] concerns the target Alpha-2C adrenergic receptor (Homo sapiens) (UniProt P18825). As to the kind of experiment: modulators of alpha2C/GIRK thallium flux, primary screen, cell-based, HEK293 alpha2C/GIRK1/2 (AID 624;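 active means fluorescence slope after compound addition differing from the mean of all screened samples at 99.7% confidence, in either direction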;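 further: slope of fluorescence ratio to pre-addition baseline per second over 15 to 24 s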). The conditions noted are these: thallium flux BTC fluorescence, at 10 µM, actives lie on both sides.
Test [9] is described as follows: inhibitors of larval lipid processing in zebrafish, primary screen, whole organism, PED6 fluorescence, gall bladder and intestine (AID 686;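 active means a full or partial loss of lipid-probe fluorescence in the fish gall bladder, intestine or both, judged by eye; inactive means no fluorescence loss, or compound toxic to the fish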;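 further: larvae 5 to 7 days old with five fish per well; signal comes from phospholipase A2 cleavage of quenched PED6 carried via bile; overnight exposure to compound and PED6 before scoring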). The conditions noted are these: Zebrafish larvae PED6 lipid processing, fluorescence scoring.
A short description of test [10]: inhibitors of Chlamydomonas gravitaxis, primary screen, whole organism, Chlamydomonas reinhardtii, WT vs cilia-less mutant, absorbance, 96-well (AID 463189;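 active means inhibition at or above 50% relative to wild type and mutant plate controls; inactive means inhibition below 50%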;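 further: 0% = wild type cc124 cells in DMSO and 100% = ciliumless bld1 mutant cells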). Particulars: OD600 absorbance, 2 days, at 10 µM, stronger effect = higher value.
Test [11] in a line: inhibitors of Sendai virus-induced IRF3 signaling, primary screen, TLR/RLR signaling modifier project, cell-based, Sendai virus stimulus, luciferase, 10K MLSCN set (AID 602276;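 active means inhibition at or above 50% at 10 µM; inactive means inhibition below 50%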;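 further: firefly luciferase from ISG56 promoter only with Renilla not read in this screen; 0% = Sendai virus plus DMSO and 100% = medium plus DMSO without virus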). The conditions noted are these: HEK293 RL24 IRF3 luciferase reporter, at 10 µM, stronger effect = higher value. (In general: In a reporter assay the amount or activity of a reporter protein is the signal.)
Test [12] is described as follows: inhibitors of poly I:C-induced TLR3 signaling, primary screen, cell-based, poly I:C stimulus, luciferase, 10K MLSCN set (AID 602277). Particulars: HEK293-TLR3 RL24 IRF3 luciferase reporter, at 10 µM, stronger effect = higher value.
For test [13], the target named is Solute carrier family 12 member 5 (Homo sapiens) (UniProt Q9H2X9). As to the kind of experiment: KCC2 modulators in sodium-free buffer, confirmation, cell-based, HEK293 KCC2, thallium flux, secondary assay (AID 1713;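 active means thallium flux slope above the same plate's solvent-only control mean plus 3 SD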). The conditions noted are these: FluoZin2 fluorescence, at 10 µM, stronger effect = higher value.
A short description of a further test: PubChem AID 1714.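 Further: raw slope of fluorescence over initial fluorescence between 10 and 20 s after thallium.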 Particulars: HEK293-KCC2 + bumetanide/ouabain, thallium flux FluoZin2; at 10 µM; stronger effect = higher value.
In test [14] the target is Solute carrier family 12 member 5 (Homo sapiens) (UniProt Q9H2X9). As to the kind of experiment: KCC2 modulators without ouabain present, confirmation, cell-based, HEK293 KCC2, thallium flux, FluoZin2, secondary assay 2 (AID 1715;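 active means thallium flux slope more than 3 SD above or below the plate's solvent-only control mean, mostly below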;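 further: raw slope with 0.1% DMSO as baseline and bumetanide as block control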). The conditions noted are these: HEK293-KCC2, thallium flux FluoZin2 fluorescence; at 10 µM; actives lie on both sides.
Test [15] is described as follows: thallium flux modulation in parental HEK cells, confirmation, counter-screen for KCC2 modulator project, cell-based, counterscreen 1 (AID 1716;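 active means thallium flux rate significantly above the same plate's solvent-only control wells, beyond their mean plus 3 SD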). Particulars: HEK293 parental cells, thallium flux FluoZin2, ouabain; at 10 µM; baseline-ratio fluorescence slope, 10–20 s after thallium.
In test [16] the target is Solute carrier family 12 member 5 (Homo sapiens) (UniProt Q9H2X9). The test is described as follows: KCC2 inhibitors and activators, ouabain retest, confirmation, HEK-KCC2 cells (AID 1717;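 active means thallium flux slope beyond 3 SD from same-plate DMSO control mean in most replicates, usually higher, sometimes lower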;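 further: slope of initial-normalized fluorescence between seconds 10 and 20 after thallium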). Particulars: HEK293-KCC2, thallium flux FluoZin2 fluorescence, at 10 µM, bidirectional: low = inhibitor, high = activator.
The nature of test [17]: native HEK Tl+ uptake effects, second counter-screen – HEK cells, counterscreen 2, counter-screen for KCC2 modulator project, confirmation (AID 1718;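 active means thallium flux slope above the same plate's solvent-control mean plus 3 SD in both duplicate wells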;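 further: run without ouabain in cells lacking the KCC2 cotransporter; slope of fluorescence scaled to its starting value between 10 and 20 s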). Particulars: HEK293 parental, thallium flux FluoZin-2 fluorescence slope; at 10 µM. For orientation: The purpose of a counterscreen is to sort out artefacts and off-target activity.
Where [18] appears, read: measured here: cell density z-score.
The mark [19] stands for this setting: measured here: nuclear c-Myc green intensity z-score.
Where [20] appears, read: measured here: nuclear pErk red intensity z-score, stronger effect = higher value.

A word on the inhibition: it is the drop in the measured response relative to a control, in per cent.

Some of the results follow. Records with an inconclusive call do not appear. Calls of active or inactive are those of the source.

Chain of Voltage-gated potassium channel subunit beta-2 (Rattus norvegicus) (P62483 whole entry, looked up): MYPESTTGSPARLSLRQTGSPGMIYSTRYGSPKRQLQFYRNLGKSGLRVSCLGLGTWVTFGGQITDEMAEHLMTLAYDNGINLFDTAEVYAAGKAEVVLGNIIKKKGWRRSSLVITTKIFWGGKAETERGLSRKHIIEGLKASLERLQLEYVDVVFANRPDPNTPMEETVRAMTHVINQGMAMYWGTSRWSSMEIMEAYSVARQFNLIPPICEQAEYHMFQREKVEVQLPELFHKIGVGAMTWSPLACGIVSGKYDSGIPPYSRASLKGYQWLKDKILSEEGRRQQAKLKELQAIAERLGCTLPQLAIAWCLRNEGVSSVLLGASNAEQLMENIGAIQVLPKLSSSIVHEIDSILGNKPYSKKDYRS
Chain of Dual specificity protein phosphatase 6 (Homo sapiens) (Q16828 whole entry, looked up): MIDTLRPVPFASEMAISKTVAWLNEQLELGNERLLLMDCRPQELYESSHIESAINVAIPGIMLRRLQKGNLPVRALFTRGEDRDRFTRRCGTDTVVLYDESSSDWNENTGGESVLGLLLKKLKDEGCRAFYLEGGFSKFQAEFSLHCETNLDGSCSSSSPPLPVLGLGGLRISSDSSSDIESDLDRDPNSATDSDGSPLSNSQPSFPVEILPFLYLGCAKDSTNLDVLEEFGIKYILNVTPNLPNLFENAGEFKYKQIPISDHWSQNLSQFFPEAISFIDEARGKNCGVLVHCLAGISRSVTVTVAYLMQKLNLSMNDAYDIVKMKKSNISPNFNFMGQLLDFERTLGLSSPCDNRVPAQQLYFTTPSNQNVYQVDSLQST
Chain of Solute carrier family 12 member 5 (Homo sapiens) (Q9H2X9 whole entry, looked up): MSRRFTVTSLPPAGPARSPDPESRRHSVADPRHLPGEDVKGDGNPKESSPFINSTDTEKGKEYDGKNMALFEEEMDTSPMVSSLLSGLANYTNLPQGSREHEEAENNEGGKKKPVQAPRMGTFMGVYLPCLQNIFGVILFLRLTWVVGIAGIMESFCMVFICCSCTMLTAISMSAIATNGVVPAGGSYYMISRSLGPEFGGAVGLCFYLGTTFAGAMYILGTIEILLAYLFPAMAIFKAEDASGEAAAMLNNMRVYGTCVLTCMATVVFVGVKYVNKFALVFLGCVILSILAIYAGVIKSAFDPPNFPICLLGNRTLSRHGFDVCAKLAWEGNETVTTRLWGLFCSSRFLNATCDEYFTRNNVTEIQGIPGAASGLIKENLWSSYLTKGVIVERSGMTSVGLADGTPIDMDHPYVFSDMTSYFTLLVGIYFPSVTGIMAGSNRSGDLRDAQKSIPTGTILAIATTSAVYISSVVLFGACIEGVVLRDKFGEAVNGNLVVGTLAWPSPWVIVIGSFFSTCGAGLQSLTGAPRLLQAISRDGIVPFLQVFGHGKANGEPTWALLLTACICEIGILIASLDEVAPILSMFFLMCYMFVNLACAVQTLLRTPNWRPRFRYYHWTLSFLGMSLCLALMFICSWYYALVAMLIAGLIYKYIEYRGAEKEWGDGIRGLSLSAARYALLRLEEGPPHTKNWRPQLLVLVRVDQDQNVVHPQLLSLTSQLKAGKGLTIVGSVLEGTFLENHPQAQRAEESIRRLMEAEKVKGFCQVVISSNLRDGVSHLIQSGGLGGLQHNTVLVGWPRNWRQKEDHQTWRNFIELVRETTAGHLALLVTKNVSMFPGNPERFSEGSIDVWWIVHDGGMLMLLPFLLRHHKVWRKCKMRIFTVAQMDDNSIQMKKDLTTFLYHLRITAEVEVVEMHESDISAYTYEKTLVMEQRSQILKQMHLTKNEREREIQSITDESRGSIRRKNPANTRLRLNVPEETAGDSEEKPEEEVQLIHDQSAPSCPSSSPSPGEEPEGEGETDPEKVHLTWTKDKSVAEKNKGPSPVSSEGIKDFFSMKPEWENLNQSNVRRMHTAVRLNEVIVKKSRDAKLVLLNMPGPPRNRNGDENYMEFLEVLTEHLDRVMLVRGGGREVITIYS
Chain of Alpha-2C adrenergic receptor (Homo sapiens) (P18825 whole entry, looked up): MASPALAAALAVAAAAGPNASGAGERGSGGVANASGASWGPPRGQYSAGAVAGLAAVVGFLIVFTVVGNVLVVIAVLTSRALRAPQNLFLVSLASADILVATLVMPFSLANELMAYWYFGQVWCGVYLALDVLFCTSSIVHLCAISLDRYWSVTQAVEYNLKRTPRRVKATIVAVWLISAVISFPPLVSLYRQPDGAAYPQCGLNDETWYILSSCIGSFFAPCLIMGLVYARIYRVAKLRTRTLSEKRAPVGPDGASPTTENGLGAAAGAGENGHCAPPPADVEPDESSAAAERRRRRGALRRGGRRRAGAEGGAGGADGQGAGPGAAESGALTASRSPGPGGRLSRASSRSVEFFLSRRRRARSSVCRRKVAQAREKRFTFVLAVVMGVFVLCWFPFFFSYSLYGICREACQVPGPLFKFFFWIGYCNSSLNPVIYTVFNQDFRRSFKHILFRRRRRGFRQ

In test [1], `CC(C)C(=O)N1CCN(CCN=Cc2c(O)n(C)c(=O)n(C)c2=O)CC1` registered a cell count of 517. Moreover, the inhibition in test [1] is -3.1% (inactive); in [3], -78.2% (inactive); in [5], 1.9e-07% (inactive); in [10], 33.6% (inactive); in test [11] it was -6.82% (inactive); in test [12] it was -2.86% (inactive). Also, in test [2], the inhibition of aggregation is -28.7% (inactive). Further, the figures for the nuclei count in [2] and in test [3] were 138% and 112%, respectively. Further, the values for the z-score in test [4] (setting [18]), in test [4] (setting [19]) and in [4] (setting [20]) were 0.289, -1.08 and 0.644, respectively. In test [6], the fluorescence slope was -0.5 (inactive). Moreover, the NADPH fluorescence slope in test [7] was -3.4e-05 (inactive). For the same compound, the slope in test [8] is 0.00563 (inactive). For the same compound, the compound was called inactive in test [9].
As for `CN1CCC(OC(=O)C2c3ccccc3Oc3ccccc32)CC1`, the cell count in test [1] came out at 593. The inhibition in test [1] was -3.3% (inactive); in test [3], -38.4% (inactive); in test [5] it was -3.5% (inactive); in test [10], 11.4% (inactive); in test [11], 7.89% (inactive); in [12], 12.3% (inactive). Besides, the inhibition of aggregation in test [2] was -33.4% (inactive). Besides, the nuclei count in test [2] was determined as 104%; in [3], 143%. In addition, the z-score in test [4] (setting [18]) is -1.82; in test [4] (setting [19]) it was 0.811; in [4] (setting [20]) it was -0.439. The fluorescence slope in [6] was -0.316 (inactive). The NADPH fluorescence slope in [7] was 1.2e-05 (inactive). Further, the slope in test [8] was 0.0042 (inactive). In addition, the outcome in test [9] was inactive.
Consider `CCOc1ccc(-n2c(O)c(C=NCCN3CCNCC3)c(=O)[nH]c2=O)cc1`, for which the cell count in test [1] worked out at 537. Further, the inhibition in test [1] is 3.2% (inactive); in [3], -38.9% (inactive); in [5], -4.7% (inactive); in test [10], 8.26% (inactive); in test [11], 14.4% (inactive); in test [12], 22.5% (inactive). Further, the inhibition of aggregation in test [2] is -17.4% (inactive). Also, the nuclei count in test [2] turned out to be 96.7%; in test [3] it was 144%. The z-score is -0.956 in [4] (setting [18]), -1.36 in test [4] (setting [19]) and 0.949 in test [4] (setting [20]). Also, the fluorescence slope in test [6] was -0.351 (inactive). Moreover, in test [7], the NADPH fluorescence slope was -8.4e-06 (inactive). Further, the slope in [8] is 0.00537 (inactive). The call in test [9] was inactive.
`CCOC(=O)c1cc2c(cn1)[nH]c1ccccc12` gave a cell count in [1] of 594. Moreover, the inhibition in test [1] is -2.5% (inactive); in [3] it was -12.8% (inactive); in test [5], 1.48% (inactive); in [10] it was -6.97% (inactive); in test [11] it was -4.33% (inactive); in test [12], -27.3% (inactive). For the same compound, the inhibition of aggregation in [2] is 2% (inactive). Besides, the nuclei count was 102% in test [2] and 110% in [3]. For the same compound, the results for the z-score in test [4] (setting [18]), in test [4] (setting [19]) and in test [4] (setting [20]) were -0.332, -1.06 and -1.1, respectively. For the same compound, the fluorescence slope in test [6] was -0.368 (inactive). The NADPH fluorescence slope in test [7] is 7.4e-07 (inactive). Besides, the slope in test [8] is 0.00544 (inactive). The outcome in test [9] was inactive.
`C[C@H]1CCC/C=C/C2C[C@H](O)CC2[C@H](O)/C=C/C(=O)O1` (stereo partly specified): the cell count in test [1] amounted to 647. The inhibition in [1] is 83.2% (active); in [3] it was 94.9% (active); in test [5], 23.4% (inactive); in test [10] it was 155% (active); in test [11], -44.8% (inactive); in [12], 83% (active). In addition, the inhibition of aggregation in [2] was -436% (inactive). For the same compound, the nuclei count in test [2] came out at 0.6%; in test [3], 120%. Further, the figures for the z-score in test [4] (setting [18]), in test [4] (setting [19]) and in test [4] (setting [20]) were -0.283, 0.495 and -0.185, respectively. Besides, the fluorescence slope in test [6] is -0.473 (inactive). In addition, in test [7], the NADPH fluorescence slope is -3.1e-05 (inactive). Further, in test [8], the slope is 0.00536 (inactive). Further, the outcome in test [9] is “inactive; toxic”.
In the case of `O=C(CSC1c2ccccc2-c2ccccc21)N/N=C/c1ccccc1`, the normalised thallium flux (F/F0 slope) in test [13] is 0.00922 (inactive). Moreover, the results for the normalized thallium flux (in the test “PubChem AID 1714”; in [14]) were 0.00567 (inactive) and 0.0321 (inactive), respectively. Further, the thallium flux rate (normalised fluorescence) in [15] was 0.00741 (inactive). Moreover, the raw Tl+ flux slope (below DMSO = inhibition, above = activation) in test [16] was 0.02 (inactive). For the same compound, the thallium flux slope in test [17] was 0.0112 (active).

The values are drawn from PubChem BioAssay.
